MIN6 prolif – inducers of beta-cell replication in MIN6 cells. proliferation, % at 10 µM. AID 2380. 330,000 compounds, 0.29% hits. MIN6 cells proliferation, ATPlite luminescence, 48 h; cells starved in 0.2% serum; 100% = growth in 10% serum;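 active means compounds whose signal lies at least 3.5 SD above the mean of all wells on their plate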
DAGLB inh – diacylglycerol lipase beta (human) inhibition; inhibition, % at 5.17 µM; HEK293T DAGLB membrane lysate, EnzChek fluorogenic substrate; 340,000 compounds, 0.059% hits; in the data active means inhibition above about 34%
HDAC3 inhib – inhibitors of human histone deacetylase 3; O15379; 320,000 compounds, 0.15% hits; recombinant HDAC3, fluorogenic peptide/trypsin coupled, fluorescence; inhibition, % at 8.3 µM; AID 2718; in the data active means inhibition above about 26%, passing the limit was not always enough
Target sequence (O15379 whole entry, looked up): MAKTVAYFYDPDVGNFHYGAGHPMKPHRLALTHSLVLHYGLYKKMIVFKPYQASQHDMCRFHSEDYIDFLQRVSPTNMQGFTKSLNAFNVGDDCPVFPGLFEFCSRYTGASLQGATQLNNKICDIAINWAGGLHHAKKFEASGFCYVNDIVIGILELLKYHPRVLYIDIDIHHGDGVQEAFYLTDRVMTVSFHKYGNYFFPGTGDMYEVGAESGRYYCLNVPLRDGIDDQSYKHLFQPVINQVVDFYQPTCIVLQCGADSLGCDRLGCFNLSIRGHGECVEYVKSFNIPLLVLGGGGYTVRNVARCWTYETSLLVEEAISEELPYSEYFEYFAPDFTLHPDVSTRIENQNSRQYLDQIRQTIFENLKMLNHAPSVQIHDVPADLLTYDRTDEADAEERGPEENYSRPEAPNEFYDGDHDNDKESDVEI
Rtt109 Vps75 – C. albicans Rtt109 histone acetyltransferase inhibition. Q5AAJ8. purified Rtt109/Vps75, ThioGlo CoA-SH fluorescence, 4 h. inhibition, % at 34.9 µM. 330,000 compounds, 0.16% hits. AID 540336;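 active means inhibition of at least 50% in every replicate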
V-ATPase pHluor – alters yeast V-ATPase proton transport | S. cerevisiae, pHLuorin cytosolic pH fluorescence | response, % at 10 µM | 350,000 compounds, 0.37% hits; in the data active means response mostly above about 7.3%, no sharp cut-off; inactive means mostly below about 5.4%; further: actives read high
VATPase regulator – regulators of yeast V-ATPase proton transport | 980 compounds, 2% hits | AID 602197 | response, % at 10 µM | S. cerevisiae pHLuorin cytosolic pH | shares compounds with V-ATPase pHluor; in the data active means response above about 24%
A number is an active result; n = inactive; x = not tested or not shown. A selection: hits, their analogues and other compounds. The true share with any hit is near 0.96%.

SMILES	MIN6 prolif	DAGLB inh	HDAC3 inhib	Rtt109 Vps75	V-ATPase pHluor	VATPase regulator
CC1=C(C(=O)Nc2ccccc2)C(c2cccc([N+](=O)[O-])c2)Nc2nc3ccccc3n21 (stereo not given)	n	n	n	n	17.4	n
O=C(O)c1cccc(Nc2nc3ccccc3nc2NS(=O)(=O)c2ccc(F)cc2)c1	n	n	n	n	n	x
Cc1onc(-c2ccccc2)c1C(=O)c1c[nH]c(C(=O)NCc2ccncc2)c1	n	n	n	n	11	n
c1cnc(N2CCSCC2)nc1	n	n	n	x	10	n
CC(C)(C)NC(=O)c1cc2c(ccc3ccccc32)oc1=O	n	n	n	n	8.9	n
CCCNC(=S)N1CCN(C)CC1	n	n	n	n	8.2	n
N#CC(C(=O)C1CCCCC1)c1nc2ccccc2[nH]1 (stereo not given)	n	n	n	n	n	x
CCC1Oc2ccc(C)cc2N(CC(=O)NCc2cccs2)C1=O (stereo not given)	n	n	n	n	n	x
CCC(C)[C@H](NC(=O)NCc1ccc(S(N)(=O)=O)cc1)C(=O)OC (stereo not given in full)	n	n	n	x	n	x
CCc1ccc(NC(=O)c2cc(C)on2)cc1	n	n	n	n	n	x
COc1ccc(CNC(=S)NCc2ccc(OC)cc2)cc1	n	n	n	n	7.1	n
Cc1ccc(/C=N/NC(=O)Nc2ccccc2)o1	n	n	n	n	38	n
Cc1ccc(NC2OC(C(O)CO)C(O)C2O)cc1[N+](=O)[O-] (stereo not given)	n	n	n	n	35.9	n
CC(C)C(c1nnnn1C1CCCC1)N1CCOCC1 (stereo not given)	n	n	n	n	n	x
CCOC(=O)c1nc2c(ccc3ccccc32)cc1C	n	x	n	x	n	n
O=C(c1cc(Cl)nc2ccccc12)N1CCN(S(=O)(=O)c2ccccc2[N+](=O)[O-])CC1	n	n	n	n	14	n
CCC1(CC)NC(=O)N(CC(=O)OC(C)C(=O)Nc2cc([N+](=O)[O-])ccc2OC)C1=O (stereo not given)	n	n	n	n	11	n
COc1ccc(CNC(=S)NCc2ccc(F)cc2)cc1	n	n	x	n	n	x
O=C(Sc1nnc(-c2ccccc2)o1)N1c2ccccc2Sc2ccccc21	n	n	n	n	n	n
COc1ccc([N+](=O)[O-])cc1N(CC(=O)N1CCN(Cc2ccccc2)CC1)S(C)(=O)=O	n	n	n	n	8.8	n
CCC(=O)Nc1cc(OC)cc(OC)c1	n	n	n	n	n	x
O=C(NCc1cccc(F)c1)C1CCC(=O)N(CCc2cccc(F)c2)C1 (stereo not given)	n	n	n	n	n	x
CCC(=O)Nc1nc(C)c(Oc2ccccc2)c(=O)[nH]1	n	n	n	n	n	x
COc1cc(/C=N/NC(=O)CN2CCCCC2)ccc1OCc1ccccc1	n	n	n	n	9.6	n
O=c1[nH]nc(Cc2ccccc2)c2ccccc12	n	n	n	n	n	x
SMILES	MIN6 prolif	DAGLB inh	HDAC3 inhib	Rtt109 Vps75	V-ATPase pHluor	VATPase regulator
Cc1ccccc1NC(=O)N1CCCC(c2nc(-c3ccc(C(C)C)cc3)no2)C1 (stereo not given)	n	n	n	n	n	x
O=C(CN(CC1CCCO1)C(=O)CNS(=O)(=O)c1ccc(Cl)cc1)NCCc1ccccc1 (stereo not given)	n	n	n	n	23.4	n
CC1CCCC(NC(=S)Nc2cccc(S(=O)(=O)N(C)C)c2)C1C (stereo not given)	n	n	n	n	8.2	n
CN(C)c1ccc(C=C2C=Cc3ccccc32)cc1	x	n	x	n	12	n
Cc1ccc(C)c(N2CC(=O)N(c3cc(C)ccc3C)CC2=O)c1	n	n	n	n	n	x
CCN(CC)CCN(C(=O)c1ccc2c(c1)CCCC2)c1nc2ccc(F)cc2s1	n	n	x	n	n	x
Cc1ccc(CCNS(=O)(=O)c2cc3c(cc2C)n(C)c(=O)c(=O)n3C)cc1	n	n	x	n	10	n
O=S(=O)(c1ccc(Cl)nc1)N1CCc2ccccc21	n	n	n	n	11.8	n
c1ccc(-n2ncc3c2ncn2nc(-c4ccco4)nc32)cc1	n	n	n	n	n	x
COc1cc(NC(=O)Cn2cnc3c(NCc4ccccc4)ncnc32)cc(OC)c1OC	x	n	x	n	11	n
CC1CCN(c2nc(-c3ccc(F)cc3)cc(C(F)(F)F)n2)CC1	n	n	n	n	8.6	n
COc1ccc(C)cc1Nc1nnc(C)c(=O)[nH]1	n	n	n	n	n	x
